Screening data (PubChem)
An excerpt weighted towards active compounds, which were near 2.5% of everything screened.
CHT allo act: allosteric activators of human choline transporter CHT. Q9GZV3. CHT-expressing cells, membrane potential dye, choline EC20; active compounds read high; LV-AA mutant CHT in HEK293 cells. B-score at 10 µM. 0.49% of 310,000 active. AID 488977;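 active = initial fluorescence not abnormally high and integrated response B-score, plate-corrected, over 3 SD above library mean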
TMEM16A inh: blocks the mouse calcium-activated chloride channel TMEM16A; Q8BHY3; HEK293 TMEM16A/YFP iodide influx fluorescence, ionomycin; normalized B-score (activity score, 25-100; higher = stronger inhibition) at 10 µM; 1.2% of 310,000 active; AID 588511;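 active = ratio plate-corrected score three or more library SD toward inhibition, starting fluorescence score within five deviations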;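 also: score derived from kinetic fluorescence span divided by baseline fluorescence per well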
TMEM16A act: activates or potentiates the mouse TMEM16A chloride channel; HEK293 TMEM16A/YFP-H148Q/I152L, iodide quench fluorescence; active compounds read low; B-score at 10 µM; 0.3% of 340,000 active; AID 623877;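 active = fluorescence-ratio B-score plate-corrected deviation score at least 3 library SD below zero, with starting fluorescence score within 5 deviations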;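 also: channel opened by trigger with iodide after compound preincubation; score built on the fluorescence ratio of max minus min over baseline; more negative score means more quench and so TMEM16A activation or potentiation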
CHT block: human CHT choline transport inhibition; CHT-expressing cells, membrane potential dye, choline response; active compounds read low; B-score at 10 µM; Q9GZV3; 0.86% of 310,000 active; AID 488975;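 active = B-score over 3 SD under the library average, and starting fluorescence ratio not unusually high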;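 also: choline stimulus applied at its EC90 after an EC20 pre-addition; B-score computed on integrated fluorescence ratio after choline addition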
PKA-R1A act: activates the PKA-R1A holoenzyme complex. AID 504707. activation, % at 11.4 µM. 0.083% of 340,000 active. PKA-R1A dissociation, Cy5-IP20 fluorescence polarization; scaled: DMSO 0%, 113 µM cGMP 100%. P00514+P68181;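 active = percent activation above the mean of all tested compounds plus 3 SD, cut at about 19% in these data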;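 also: higher means more PKAc released from R1A so a rise in polarization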
PKA-R2B act: activates the human PKA-R2B holoenzyme complex | P22694+P31323 | PKA-R2B holoenzyme dissociation, Cy5-IP20 fluorescence polarization; R2B truncated from residue 108, S112A mutant; 0% DMSO only, 100% 113 µM cGMP | activation, % at 11.4 µM | 0.079% of 340,000 active | AID 504700;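 active = activation above a cutoff set at the mean over all compounds plus 3 SD, cut at about 18% in these data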;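 also: higher means more holoenzyme dissociation and a rise in polarization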
TMEM16A reconf: reconfirmed blocker of mouse TMEM16A calcium-activated chloride channel; shares compounds with TMEM16A inh; HEK293 TMEM16A/YFP-H148Q, iodide quench fluorescence; ionomycin added to raise cell calcium; inhibition, % at 10 µM; 39% of 2,300 active; AID 652189;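 active = mean duplicate percent inhibition, scaled so buffer wells are 0 and the reference blocker 100, over three buffer SD above buffer mean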
TMEM16A Ca cntr: alters calcium mobilization in TMEM16A HEK293 cells, counter-screen. calcium response (% of ionomycin), % at 10 µM. TMEM16A/YFP HEK293, Fluo4 calcium mobilization. shares compounds with TMEM16A inh. 2% of 2,300 active;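 active = duplicate-averaged calcium signal over 20% of the ionomycin maximum, relative to buffer baseline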;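 also: each well's signal is peak minus trough fluorescence divided by its pre-addition baseline; 0% = buffer wells and 100% = ionomycin wells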
Parental YFP cnt: counter-screen for TMEM16A inhibitors: effect in parental YFP-HEK293 cells; YFP ratio F(max-min)/F0 at 10 µM; iodide YFP quench, ionomycin; 2,300 tested, under 10 active; shares compounds with TMEM16A inh;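 active = yellow fluorescent protein signal ratio exceeding the buffer control mean by over 5 SD of those controls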;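 also: ratio is mean of duplicate wells from kinetic YFP trace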
ClC-1 inh: rat ClC-1 inhibition, TMEM16A specificity screen; shares compounds with TMEM16A inh; CHO ClC-1-YFP, iodide influx fluorescence quench; iodide control reads 0, buffer control 100; ratio percent, % at 10 µM; 2,300 tested, under 10 active; AID 652236;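 active = duplicate-mean ratio percent above the mean of iodide-only control wells, which defines zero, plus 5 of their SD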;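 also: higher percent means stronger block of ClC-1 iodide influx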
* = called active by the depositor; i = inactive; . = no result given.

SMILES | CHT allo act | TMEM16A inh | TMEM16A act | CHT block | PKA-R1A act | PKA-R2B act | TMEM16A reconf | TMEM16A Ca cntr | Parental YFP cnt | ClC-1 inh
CCCCCCn1c(=O)n2n(c1=O)[C@@H]1CN(S(=O)(=O)c3ccc(C)cc3)C[C@]1(O)[C@@H](OC(=O)NC1CCCC1)C2 | . | . | . | . | -15 | -8 | . | . | . | .
Cc1ccnc(NC(=O)COc2ccc3oc4c(c3c2)CCCC4)c1 | i | 100* | i | i | -9 | -11 | i | i | -1.1 | -2
Cc1cc(C)n(-c2nc3sc4c(c3c3nnc(SC(C)C)n23)CC(C)(C)OC4)n1 | i | 100* | i | i | -3 | -8 | i | i | -1 | -7
C#CCOCCOCCOCCNc1nc(N2CCN(C(=O)CCCCCCCCCCNC(=O)[C@@H](CCC(=O)O)n3cc(CCCCCN)nn3)CC2)nc(N2CCN(C(=O)CCCCCCCCCCNC(=O)[C@H]([C@@H](C)CC)n3cc(CCCCCN)nn3)CC2)n1 | i | i | i | i | -1 | -3 | . | . | . | .
COc1ccc(-n2cc(C(=O)c3cc(Cl)ccc3O)cc(C#N)c2=O)cc1 | i | i | i | i | -3 | -7 | . | . | . | .
CCCCCCCCNc1ncnc2ccccc12 | i | 100* | i | i | -8 | -1 | 38%* | i | -1 | -36
Cc1cc(=O)c2ccc(C(F)(F)F)cc2[nH]1 | i | i | i | i | -15 | -6 | . | . | . | .
CC1=NN(c2ccccc2)C(=O)/C1=C\C=C1\N(C)c2ccccc2C1(C)C | i | i | i | i | -1 | -3 | 30%* | i | -0.82 | 4
COc1ccccc1OCc1ccc(C(=O)Nc2ccncc2)o1 | i | 100* | i | i | 6 | -10 | 34%* | i | -0.84 | -7
COc1ccc(-c2sc(Nc3ccccc3)n[n+]2-c2ccccc2)cc1Br | i | i | i | i | 1 | 8 | . | . | . | .
O=c1cc(-c2ccccc2Cl)oc2c(NS(=O)(=O)c3cccs3)ccc(O)c12 | i | 25* | i | i | -3 | -7 | 27%* | i | -0.99 | -4
CC(=O)N1CCc2cc(S(=O)(=O)CCC(=O)Nc3ccccc3F)ccc21 | i | i | i | i | -3 | -15 | . | . | . | .
CC(NC(=O)Cn1cccc1C(=O)c1ccccc1)c1ccc2c(c1)OCCO2 (configuration not stated) | i | i | i | i | 13 | -11 | . | . | . | .
CCn1cc(C2=NC(C)CO2)c2ccccc21 (configuration not stated) | i | i | i | i | -7 | 4 | . | . | . | .
Cc1cccc(NC(=O)c2cc(-c3cc(C)ccc3O)n[nH]2)c1 | i | i | i | i | 5 | 0 | . | . | . | .
COc1ccc(N2CCN(C(=O)c3ccc(C)c(Cl)c3)CC2)cc1 | i | 25* | i | i | 1 | 5 | i | i | -1 | 0
CCOC(=O)c1nn(-c2ccccc2C)c(=O)cc1OCC(=O)N1CCN(c2ccccc2)CC1 | i | i | i | i | -4 | 2 | . | . | . | .
CCCNC(=O)C1CCN(S(=O)(=O)c2cccc3nonc23)CC1 | i | i | i | i | 4 | 2 | . | . | . | .
